# This is a sample that favours compounds with a hit; in the whole collection about 4% have one here.
# Rv3671c protease = Rv3671c serine protease inhibitors, primary screen, biochemical, fluorescence polarization, M. tuberculosis H37Rv; P9WHR9; inhibition, % at 5.96 µM; actives 0.048% (n = 320,000); in the data active means inhibition above about 38%;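 further: extracellular domain of Rv3671c used as enzyme; 0% = enzyme with DMSO and 100% = no enzyme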
# Mtb FBA inh = Mtb FBA enzyme inhibitors, primary screen, biochemical, fluorescence, strain H37Rv | Fructose-bisphosphate aldolase (Mycobacterium tuberculosis (strain ATCC 25618 / H37Rv)), … | actives 2.3% (n = 360,000) | AID 588726, 2011 | inhibition, % at 1 µM | purified M. tuberculosis FBA, fluorescence read-out; in the data active means inhibition above about 27%;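 further: 0% = vehicle and 100% = reference inhibitor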
# Target sequence (P9WQA3 whole entry, looked up): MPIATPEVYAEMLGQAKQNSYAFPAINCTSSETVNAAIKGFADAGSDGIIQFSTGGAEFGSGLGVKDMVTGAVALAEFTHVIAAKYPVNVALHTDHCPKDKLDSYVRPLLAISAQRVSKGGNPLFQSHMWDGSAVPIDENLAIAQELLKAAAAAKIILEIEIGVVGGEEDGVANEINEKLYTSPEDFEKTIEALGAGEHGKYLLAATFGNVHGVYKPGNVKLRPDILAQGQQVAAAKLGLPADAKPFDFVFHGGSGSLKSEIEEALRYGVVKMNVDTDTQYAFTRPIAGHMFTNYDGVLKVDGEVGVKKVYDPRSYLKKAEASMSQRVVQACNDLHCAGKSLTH
# RecA splice inh = Mtb RecA intein splicing inhibitors, primary screen, biochemical, fluorescence, HTS | Protein RecA (Mycobacterium tuberculosis (strain ATCC 25618 / H37Rv)), P9WHJ3 | cell-free RecA intein splicing | inhibition, % (test concentration not listed) | actives 0.75% (n = 290,000); in the data active means inhibition above about 30%;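 further: 0% = vehicle wells and 100% = reference inhibitor control wells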
# GDH-TPI counter = GDH-TPI coupling enzyme inhibitors, primary screen, artefact control for M. tuberculosis FBA inhibitor project, biochemical, absorbance, full deck. inhibition, % at 4.8 µM. actives 1.2% (n = 360,000). AID 588335, 2011. GDH-TPI coupled enzyme counterscreen, NADH absorbance; in the data active means inhibition above about 30%;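 further: 0% = DMSO wells and 100% = wells lacking the enzyme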
# Mtb betalactam = beta-lactam sensitization of Mtb H37Rv, H37Rv; M. tuberculosis H37Rv growth with meropenem, percent inhibition; inhibition, % at 25 µM; actives 0.27% (n = 330,000);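 further: growth measured after seven days incubation then overnight dye step; 0% = bacteria only wells and 100% = bacteria with antibiotic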
# Mtb UGM inh = M. tuberculosis UGM enzyme inhibitors, primary screen, biochemical, fluorescence polarization, single point; UDP-galactopyranose mutase (Mycobacterium tuberculosis (strain ATCC 25618 / H37Rv)), …; purified UGM, fluorescence polarization probe displacement; inhibition, % at 10 µM; actives 0.06% (n = 320,000); AID 504406, 2011; in the data active means inhibition above about 10%, passing the limit was not always enough
# GFP chromo cs = counter-screen: blocks GFP chromophore formation, dose response, counter-screen, biochemical, fluorescence, homogeneous; shares compounds with RecA splice inh; cell-free GFP chromophore formation; EC50, µM; actives 83% (n = 2,100)
# * marks the source's active call; other numbers are inactive results; nt = no result given. Unless noted, how the calls were made is not given here.
SMILES,Rv3671c protease,Mtb FBA inh,RecA splice inh,GDH-TPI counter,Mtb betalactam,Mtb UGM inh,GFP chromo cs
CCN(CC(=O)Nc1c(F)cccc1F)C(=O)CSCC(=O)Nc1cccc(C)c1,16,0,2,2,-5,-4,nt
Cc1ccc2c(c1)-c1c(ssc1=S)C(C)(C)N2C(=O)CSc1nncn1C,-5,-1,47*,12,-1,-1,13*
O=C(/C=C/c1ccco1)OCn1nnc2ccccc2c1=O,5,-1,6,-2,100,4,nt
CCN(CC)C(=O)CSc1nnc2nnc3cc(OC)ccc3n12,-5,-4,31*,8,nt,7,>38
O=C(c1ccco1)N1CCN(C(c2ccc(Cl)cc2)c2nnnn2Cc2ccccc2)CC1 (stereo not drawn),-5,2,7,4,9,0,nt
O=S(=O)(Nc1ccc(S(=O)(=O)Nc2nccs2)cc1)c1ccc(Br)cc1,12,0,-52,-4,26,-4,nt
CN(C)c1ccc2nsnc2c1[N+](=O)[O-],3,-10,32*,5,-6,0,>38
CCOC(=O)c1cc2c(ccn2C)n1CC(=O)N1CCN(c2ccccc2OC)CC1,nt,nt,2,nt,nt,nt,nt
O=C(N/N=C/c1c[nH]c2ccc(Br)cc12)c1ccn(Cc2ccc(Cl)cc2Cl)n1,-21,3,15,15,30,0,nt
O=S(=O)(c1ccc(F)cc1)c1nc(-c2ccc(F)cc2)oc1NCCN1CCOCC1,nt,-1,-4,6,nt,nt,nt
C=CCOc1ccc(C2C3=C(CCCC3=O)N(CC(=O)O)C3=C2C(=O)CCC3)cc1OCC,6,2,-3,4,0,-1,nt
Cc1ccc(C2C3=C(NCCN=C3c3ccccc3)C(=O)N2c2ccccc2)cc1 (stereo not drawn),-2,2,-4,6,11,0,nt
CCc1nnc(NC(=O)c2nc(S(=O)(=O)Cc3cccc(C)c3)ncc2Cl)s1,-19,0,75*,17,9,1,16*
CCOc1ccccc1NC(=O)c1nc(S(=O)(=O)Cc2cccc(C)c2)ncc1Cl,-8,3,8,13,-5,-3,nt
COc1ccc(-c2cc(=O)[nH][nH]2)cc1,-102,1,98*,-3,-9,1,1.9*
CC(=O)Nc1cccc(C(=O)NC2CCCc3c2cnn3-c2ccc(C(C)(C)C)cc2)c1 (stereo not drawn),-28,-5,-9,11,97,-2,nt
CCOC(=O)N1CCC2(CC1)C(C#N)=C(N)Oc1n[nH]c(C)c12,-4,2,80*,5,-12,2,13*
Cc1c(C(=O)OCC(=O)N2C(C)CCCC2C)oc2ccccc12 (stereo not drawn),0,8,1,-2,-26,-1,nt
CCOC(=O)c1oc2nc(CC(C)C)c3c(c2c1N)CCC3,-4,178*,31*,5,86,-2,>38
CC(C)CNC(=O)COC(=O)c1cc(S(=O)(=O)N2CCCCC2)ccc1N1CCOCC1,11,2,0,16,-6,-2,nt
Cc1[nH][nH]c(=O)c1C(c1cc([N+](=O)[O-])ccc1O)c1c(C)[nH][nH]c1=O,-17,-9,96*,3,-1,3,0.53*
O=[N+]([O-])c1ccc(S(=O)(=O)NCC2COc3ccccc3O2)cc1 (stereo not drawn),12,-5,1,-5,8,-2,nt
NC(=O)c1nn(-c2ccccc2)nc1NC(=O)CN1CCCC1,-7,25,-3,0,-4,2,nt
CCC(=O)N1N=C(c2cccs2)CC1c1ccc(C)cc1 (stereo not drawn),-4,16,2,11,0,1,nt
CC(=O)N(C1=C(Cl)C(=O)c2ccccc2C1=O)C1CCCCC1,-68,0,92*,5,27,0,1.3*
